CHX counter: Cycloheximide Counterscreen for Small Molecule Inhibitors of Shiga Toxin. cell reporter, cycloheximide protein synthesis inhibition counterscreen. max response, %. 300,000 compounds, 12% hits. AID 2314, 2010; in the data active = max response mostly above about 13%, no sharp cut-off; inactive = mostly below about 14%; note: read at 38.3 µM for the half of the compounds with a filed dose
Pf growth 96h: Primary qHTS for delayed death inhibitors of the malarial parasite plastid, 96 hour incubation | P. falciparum luciferase reporter growth, 96 h | Potency, µM (highest dose often 28.7 µM), actives largely listed as inhibitors | 320,000 compounds, 6.9% hits | AID 504834, 2011
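P. falciparum expressing integrated firefly luciferase, in erythrocytes at 2% hematocrit, 0.05% parasitemia, incubated with compounds 96 h at 37 C, 5% CO2. Growth inhibition read as loss of luminescence; two-generation exposure targets delayed-death apicoplast inhibitors.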
Pf growth 48h: Primary qHTS for delayed death inhibitors of the malarial parasite plastid, 48 hour incubation; P. falciparum luciferase growth in erythrocytes, 48 h; Potency, µM (series often up to 28.7 µM), actives largely listed as inhibitors; 310,000 compounds, 5.9% hits; AID 504832, 2011
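Luciferase-expressing parasites in RBCs, 2% Hct / 0.1% parasitemia final; RPMI 1640 + 0.5% Albumax; 37 C, 5% CO2, one generation; luminescence read-out, lower signal = inhibition.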
Shiga inhibitor: A qHTS for Small Molecule Inhibitors of Shiga Toxin | Vero cells, Shiga toxin protein synthesis inhibition reporter | inhibition, % at 38.7 µM | 290,000 compounds, 9.2% hits | AID 2315, 2010; in the data active = inhibition mostly above about 28%, no sharp cut-off; inactive = mostly below about 43%
NS1 function inh: qHTS Assay for Inhibitors of Influenza NS1 Protein Function; AID 2326, 2010; 270,000 compounds, 0.4% hits; Potency, µM (series often up to 46.1 µM); calls by dose curve; note: actives are rising curves; nearly all actives have a fitted effect of over 50% in size
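Read-out: OD600 growth recovery of NS1-expressing budding yeast. Cells grown overnight at 30C in -URA glucose medium, washed, resuspended and diluted 1:100 in 2% galactose assay medium, pH 6.0. Same strain lacking NS1 served as positive control.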
Hits are given with their value; – = inactive; ? = inconclusive; · = no result given; [ ] = another dose, or the depositor's remark. An excerpt weighted towards active compounds, which were near 21% of everything screened. Unless noted, calls come from the whole dose curve; as a rule, active = well fitted inhibition curve with a large enough effect; inconclusive = small, poorly fitted or top-dose-only effect, or another doubt; inactive = no such curve, though single readings can be large or run the other way.

SMILES	CHX counter	Pf growth 96h	Pf growth 48h	Shiga inhibitor	NS1 function inh
Cc1cc(C)c2c(N)c(C(=O)NN)sc2n1	45.0	?	?	77.5	–
CCCCN(C)C(=S)Nc1ccc2nc3n(c(=O)c2c1)CCCCC3	–	–	–	–	–
CCCCc1cc(O)c(CCCC)c(O)c1	39	–	?	40	–
Cc1ccnc(SCCn2c(Br)nc3c2c(=O)n(C)c(=O)n3C)n1	·	·	·	·	–
COc1cc(NC(=O)c2nccnc2C(=O)O)cc(OC)c1	–	–	–	–	–
CC1Cc2ccccc2N1C(=O)CSc1nc(-c2ccccc2)cs1 (configuration not stated)	–	10.4µM	?	–	–
COc1cc2c(cc1OC)C1Cc3ccc(OC)c(OC)c3CN1CC2 (configuration not stated)	–	?	1.3µM	–	–
CCOC(=O)N1CCN(C(=O)C2CCCN(c3nc4ccc(OCC)cc4s3)C2)CC1 (configuration not stated)	–	–	?	29.9	–
CC(C)S(=O)(=O)N1CCN(c2ccnc3cc(Cl)ccc23)CC1	–	9.3µM	5.2µM	–	–
COc1ccccc1OCCC(=O)NCc1ccc2c(c1)OCO2	–	–	–	–	·
CC(=O)c1ccccc1NC(=O)COC(=O)C1=NN(c2ccccc2)C(=O)CC1	·	–	–	·	·
O=C(Nc1ccc2oc(-c3ccc(Cl)c(Cl)c3)nc2c1)c1ncn[nH]1	27	–	·	–	–
CCSc1n[nH]c(=O)[nH]c1=O	–	–	–	–	?
CCC1=C(OC(=O)N(CC)CC)N2C(=O)OC(=NCC3CC3)[C@]2(Cc2ccccc2)[C@H]2C1=CC[C@H]1C(=O)N(CC)C(=O)[C@H]12	–	13µM	7.4µM	–	–
O=C(c1ccc(-c2ccccc2Cl)o1)N1CCC1	·	–	–	·	·
CC12CN3CC(C)(CN(C1)C3c1cc3ccccc3[nH]1)C2=O (configuration not stated)	–	1.04µM	–	–	–
N#Cc1ccc(N/N=C/c2ccccc2)c([N+](=O)[O-])c1	–	–[5.75 µM]	–	–	·
Cn1c(=O)c2cc(S(=O)(=O)NC(C(=O)Nc3cccc(F)c3)c3ccccc3)ccc2n(C)c1=O (configuration not stated)	–	?	·	–	–
COc1ccc(-c2noc(-c3ccccc3C(=O)N3CCOCC3)n2)cc1	–	·	–	–	–
O=C1NCCCCC1NS(=O)(=O)c1cccc2ccccc12 (configuration not stated)	–	–	–[0.00184 µM]	–	–
Cc1ccc2nc(SCC(=O)NCCCN3CCCC3=O)[nH]c2c1	·	–	–	·	·
O=c1[nH]n(CC2COC3(CCCCC3)O2)c(=O)c2ccccc12 (configuration not stated)	32.7	8.28µM	–	43.4	–
Cc1ccc(S(=O)(=O)N(CC(=O)NCc2ccco2)C2CCCCC2)cc1	–	?	?	–	–
COc1ccc(NS(=O)(=O)c2cccc(C(=O)N3CCCC3)c2)cc1	·	–	–	·	·
CCc1ccc(NCc2nc(-c3ccccc3)no2)cc1	31	–	–	47	–
SMILES	CHX counter	Pf growth 96h	Pf growth 48h	Shiga inhibitor	NS1 function inh
Cc1cccc(N2CCN(C(=O)CCNS(=O)(=O)c3ccc4c(c3)CCC(=O)N4)CC2)c1C	–	?	?	–	–
O=C(/C=C/c1ccccc1)NC(=S)Nc1ccccc1O	33.0	–	–	81.2	–
O=C(NCc1ccc(Cl)cc1)c1ccncc1	–	?	–	·	–
O=C(Nc1ccon1)c1cc2ccccc2oc1=O	–	·	–	–	–
CCc1cc(C(=O)NNC(=S)Nc2ccccc2C)cs1	38.5	–	–	96.3	–
COc1ccc(N(CC(=O)NCCSCc2ccco2)S(=O)(=O)c2ccccc2)cc1Cl	–	?	12µM	–	–
Cc1ccc2[nH]c(=O)c(CN(Cc3ccccc3)Cc3nnnn3C3CCCC3)cc2c1	40	?	?	92	–
